Laboratory results from PMC5700166.
Numbering of substitutions follows the chain as printed.

Columns and labels:
Test in all cases: protein-binding microarray (PBM); PBM: ~300 nM protein, 6 mM HEPES pH 7.8, 80 mM KCl, 0.5 mM EDTA, 0.5 mM EGTA, 6% glycerol, 35 ng/ul poly-dIdC, 1% milk, 1 h, room temperature; Ap Aiptasia and Nv Nematostella (sea anemones) / Co Capsaspora / Aq Amphimedon (sponge) / Dm Drosophila / Hu human; RHD is the Rel homology domain; high values mean tight binding
Conditions in all cases: dsDNA, one strand shown
GST-Ap-NF-kB RHD = target: T1, GST-Ap-NF-kB RHD (Exaiptasia pallida (Aiptasia), UniProt A0A913YAJ5 2-422)
T1 sequence: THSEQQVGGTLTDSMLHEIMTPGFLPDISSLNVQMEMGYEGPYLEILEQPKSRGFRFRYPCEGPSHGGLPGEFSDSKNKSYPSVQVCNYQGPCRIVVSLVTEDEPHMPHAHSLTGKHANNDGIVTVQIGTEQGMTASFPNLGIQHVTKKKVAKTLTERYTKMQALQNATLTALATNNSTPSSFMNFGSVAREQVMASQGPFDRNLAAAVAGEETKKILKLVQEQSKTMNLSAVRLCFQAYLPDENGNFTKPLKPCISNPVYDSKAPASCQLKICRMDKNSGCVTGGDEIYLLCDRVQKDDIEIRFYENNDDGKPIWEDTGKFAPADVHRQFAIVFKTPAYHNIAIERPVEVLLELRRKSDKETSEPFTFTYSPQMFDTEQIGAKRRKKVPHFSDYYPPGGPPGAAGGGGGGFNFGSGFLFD

[1] = target: T2, GST-Nv-NF-kB (Cys allele) (Nematostella vectensis, UniProt E5G601 2-411)
T2 sequence: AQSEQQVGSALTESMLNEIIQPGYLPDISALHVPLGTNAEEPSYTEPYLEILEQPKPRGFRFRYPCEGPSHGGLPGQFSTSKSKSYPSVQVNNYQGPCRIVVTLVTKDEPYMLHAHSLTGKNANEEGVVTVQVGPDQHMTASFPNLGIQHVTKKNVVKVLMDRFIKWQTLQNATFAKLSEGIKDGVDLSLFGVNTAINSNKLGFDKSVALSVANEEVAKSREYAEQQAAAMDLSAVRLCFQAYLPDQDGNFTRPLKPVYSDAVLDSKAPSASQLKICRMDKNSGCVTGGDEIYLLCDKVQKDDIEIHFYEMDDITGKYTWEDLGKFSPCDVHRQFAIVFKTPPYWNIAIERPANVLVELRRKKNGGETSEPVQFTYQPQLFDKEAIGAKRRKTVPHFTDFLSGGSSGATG

[2] = target: T3, GST-Nv-NF-kB (Ser allele) (Nematostella vectensis, UniProt A7UNT2 2-411)
T3 sequence: T2 sequence with Q21R, C66S, S207N, E215Q, V217A, E225K, A268E, D399E

GST-Co-NF-kB = target: T4, GST-Co-NF-kB (Capsaspora owczarzaki, UniProt F1ARL5 200-546)
T4 sequence: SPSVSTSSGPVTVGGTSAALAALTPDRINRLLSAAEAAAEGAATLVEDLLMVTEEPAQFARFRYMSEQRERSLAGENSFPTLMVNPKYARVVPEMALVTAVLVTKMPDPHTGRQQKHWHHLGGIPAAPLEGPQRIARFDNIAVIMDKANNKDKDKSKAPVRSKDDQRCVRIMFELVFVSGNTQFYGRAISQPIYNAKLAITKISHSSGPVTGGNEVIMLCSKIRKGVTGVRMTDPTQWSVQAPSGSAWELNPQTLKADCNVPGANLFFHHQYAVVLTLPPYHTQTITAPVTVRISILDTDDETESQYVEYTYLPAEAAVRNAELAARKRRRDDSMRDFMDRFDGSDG

GST-Dm-Relish = target: T5, GST-Dm-Relish (Drosophila melanogaster, UniProt Q94527 99-473)
T5 sequence: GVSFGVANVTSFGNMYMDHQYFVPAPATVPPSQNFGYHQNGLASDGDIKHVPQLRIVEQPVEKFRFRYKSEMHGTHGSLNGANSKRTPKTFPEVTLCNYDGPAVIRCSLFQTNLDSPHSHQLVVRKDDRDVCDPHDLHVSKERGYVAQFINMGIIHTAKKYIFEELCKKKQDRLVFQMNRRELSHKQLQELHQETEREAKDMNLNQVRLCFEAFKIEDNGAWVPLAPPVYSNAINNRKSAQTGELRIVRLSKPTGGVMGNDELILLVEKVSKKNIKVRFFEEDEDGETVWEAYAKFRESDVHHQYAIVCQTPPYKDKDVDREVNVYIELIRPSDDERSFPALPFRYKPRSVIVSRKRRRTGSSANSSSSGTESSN

GST-Aq-NF-kB = target: T6, GST-Aq-NF-kB (Amphimedon queenslandica, UniProt A9Y5G7 2-389)
T6 sequence: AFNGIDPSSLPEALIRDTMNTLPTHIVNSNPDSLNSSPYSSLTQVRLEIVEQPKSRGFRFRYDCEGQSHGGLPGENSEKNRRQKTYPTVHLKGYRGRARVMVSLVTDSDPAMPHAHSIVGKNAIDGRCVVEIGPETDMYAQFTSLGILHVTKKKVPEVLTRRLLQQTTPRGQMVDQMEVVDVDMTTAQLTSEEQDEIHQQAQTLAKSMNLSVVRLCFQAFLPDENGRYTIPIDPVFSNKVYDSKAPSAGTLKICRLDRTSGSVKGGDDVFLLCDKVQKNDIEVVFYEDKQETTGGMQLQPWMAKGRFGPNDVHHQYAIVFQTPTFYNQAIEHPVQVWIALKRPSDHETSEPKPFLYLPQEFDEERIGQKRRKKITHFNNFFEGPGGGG

GST-Hu-p50 = GST-Hu-p50 (Homo sapiens, UniProt P19838 7-356)
Sequence of GST-Hu-p50 (P19838 7-356): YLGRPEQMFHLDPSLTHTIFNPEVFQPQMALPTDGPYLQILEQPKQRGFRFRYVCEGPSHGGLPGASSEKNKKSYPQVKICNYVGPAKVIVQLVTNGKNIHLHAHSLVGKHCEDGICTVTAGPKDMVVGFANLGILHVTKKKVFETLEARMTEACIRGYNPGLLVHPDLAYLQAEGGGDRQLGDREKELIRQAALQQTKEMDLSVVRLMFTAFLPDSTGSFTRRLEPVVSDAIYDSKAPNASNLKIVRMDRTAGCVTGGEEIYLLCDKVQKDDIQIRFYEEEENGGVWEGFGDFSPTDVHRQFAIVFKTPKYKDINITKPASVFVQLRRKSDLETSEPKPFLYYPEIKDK

Row | Sequence | binding signal (GST-Ap-NF-kB RHD) [z-score] | binding signal [1] [z-score] | binding signal [2] [z-score] | binding signal (GST-Co-NF-kB) [z-score] | binding signal (GST-Dm-Relish) [z-score] | binding signal (GST-Aq-NF-kB) [z-score] | binding signal (GST-Hu-p50) [z-score]
1 | CCGATTAACATCACCCATTTCCCTGATGTTAATCGGGTCTTGATTCGCTTGACGCTGCTG | 2.51 | 3.07 | 3.99 | 3 | 1.35 | 2.52 | 2.57
2 | CCGATTAACATCAGATATTCCCCTGATGTTAATCGGGTCTTGATTCGCTTGACGCTGCTG | 7.71 | 9.63 | 8.71 | 8.17 | 5.36 | 7.31 | 5.94
3 | CCGATTAACATCAGGGACTACCCTGATGTTAATCGGGTCTTGATTCGCTTGACGCTGCTG | 6.16 | 5.24 | 4.07 | 1.8 | 7.1 | 7.57 | 4.13
4 | CCGATTAACATCAGGGAGATCCCTGATGTTAATCGGGTCTTGATTCGCTTGACGCTGCTG | 7.41 | 8.14 | 4.37 | 1.54 | 7.36 | 8.85 | 4.68
5 | CCGATTAACATCAGGGAACCACCTGATGTTAATCGGGTCTTGATTCGCTTGACGCTGCTG | 6.9 | 5.68 | 4.58 | 1.22 | 9.5 | 6.96 | 5.71
6 | CCGATTAACATCAAAATTCCCGCTGATGTTAATCGGGTCTTGATTCGCTTGACGCTGCTG | 4.49 | 5.99 | 5.62 | 5.23 | 5.76 | 5.51 | 4.41
7 | CCGATTAACATCAGGGAATTACCTGATGTTAATCGGGTCTTGATTCGCTTGACGCTGCTG | 8.44 | 9.55 | 9.14 | 5.01 | 8.83 | 9.49 | 5.8
8 | CCGATTAACATCAGGGAAAGTTATGATGTTAATCGGGTCTTGATTCGCTTGACGCTGCTG | 3.92 | 6.93 | 6.19 | 4.08 | 2.29 | 6.81 | 4.76
9 | CCGATTAACATCAGGAAACCCCATGATGTTAATCGGGTCTTGATTCGCTTGACGCTGCTG | 5.38 | 4.14 | 2.64 | 1.76 | 8.23 | 4.84 | 4.69
10 | CCGATTAACATCAGGGGGAACGATGATGTTAATCGGGTCTTGATTCGCTTGACGCTGCTG | 5.18 | 4.82 | 6.18 | 7.4 | 2.42 | 4.16 | 4.41
11 | CCGATTAACATCACGGAATCCCCTGATGTTAATCGGGTCTTGATTCGCTTGACGCTGCTG | 8.93 | 8.59 | 9.68 | 3.45 | 9.36 | 6.48 | 6.67
12 | CCGATTAACATCAGGACCCCCCCTGATGTTAATCGGGTCTTGATTCGCTTGACGCTGCTG | 7.35 | 4.56 | 3.23 | 2.94 | 6.37 | 7.44 | 4.44
13 | CCGATTAACATCAAAAATCCCCGTGATGTTAATCGGGTCTTGATTCGCTTGACGCTGCTG | 9.77 | 10.8 | 11.1 | 6.22 | 10.1 | 8.1 | 7.67
14 | CCGATTAACATCAATATTTCCCCTGATGTTAATCGGGTCTTGATTCGCTTGACGCTGCTG | 8.09 | 10.1 | 13.2 | 10.7 | 5.87 | 6.9 | 7.24
15 | CCGATTAACATCAGGGGATCCCCTGATGTTAATCGGGTCTTGATTCGCTTGACGCTGCTG | 14.6 | 11.6 | 12.1 | 7.53 | 10.8 | 11.3 | 7.87
16 | CCGATTAACATCAGGGGGGTAAATGATGTTAATCGGGTCTTGATTCGCTTGACGCTGCTG | 4.89 | 4.22 | 4.83 | 7.69 | 4.17 | 4.53 | 4.35
17 | CCGATTAACATCAGGGGGACAACTGATGTTAATCGGGTCTTGATTCGCTTGACGCTGCTG | 5.19 | 5.15 | 4.83 | 6.16 | 3.66 | 4.24 | 4.46
18 | CCGATTAACATCAAATTCCCGGGTGATGTTAATCGGGTCTTGATTCGCTTGACGCTGCTG | 3.33 | 3.9 | 3.88 | 4.43 | 3.94 | 3.13 | 3.85
19 | CCGATTAACATCAGGGGAAGTACTGATGTTAATCGGGTCTTGATTCGCTTGACGCTGCTG | 7.14 | 8.22 | 9.13 | 5.32 | 10.7 | 7.89 | 6.9
20 | CCGATTAACATCAGCAATTTCCCTGATGTTAATCGGGTCTTGATTCGCTTGACGCTGCTG | 3.13 | 4.55 | 5.81 | 3.47 | 1.78 | 3.79 | 3.52
21 | CCGATTAACATCAATTTCCCAGGTGATGTTAATCGGGTCTTGATTCGCTTGACGCTGCTG | 2.16 | 2.4 | 3.53 | 3.41 | 1.61 | 2.15 | 3.21
22 | CCGATTAACATCACTAGTCCCCCTGATGTTAATCGGGTCTTGATTCGCTTGACGCTGCTG | 4.7 | 3.39 | 3.45 | 3.98 | 2.58 | 3.81 | 3.46
23 | CCGATTAACATCAAATAATCCCCTGATGTTAATCGGGTCTTGATTCGCTTGACGCTGCTG | 8.76 | 10 | 10.6 | 5.91 | 7.99 | 7.75 | 6.78
24 | CCGATTAACATCACTACCCCCCCTGATGTTAATCGGGTCTTGATTCGCTTGACGCTGCTG | 3.87 | 3.41 | 2.74 | 5.59 | 3.94 | 3.4 | 3.52
25 | CCGATTAACATCAAAATCCCAGGTGATGTTAATCGGGTCTTGATTCGCTTGACGCTGCTG | 2.06 | 1.42 | 1.85 | 1.6 | 5.57 | 2.06 | 3.17
